Screens (PubChem)
Gli-Sufu block – Gli-Sufu pathway antagonism; Sufu-KO-LIGHT fibroblasts, Gli luciferase reporter luminescence; inhibition, % at 5 µM; 340,000 tested, 0.74% active; AID 588413;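 active = inhibition above about 55%, limit read from the data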
PAX8 reporter – PAX8 transcriptional activity inhibition; AID 652154; inhibition, % at 12.6 µM; 360,000 tested, 1.2% active; RMG-I TPO-luciferase reporter, SteadyGlo, 24 h;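 active = mean replicate inhibition at least 60% with every replicate also reaching 60%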;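 note: luciferase light reporting Pax8 driven TPO promoter activity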
Beta apoptosis – blocks beta cell apoptosis; INS-1E cytokine-induced death, ATP luminescence, 48 h; percent of positive-control rescue, neutral wells zero; protection from apoptosis, % (concentration not given with the values); 300,000 tested, 0.8% active;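 active = Every replicate reaches about 75%, or at least half do and their mean reaches it too, limit read from the data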;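 note: higher means more ATP so stronger rescue from cytokine killing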
Shn3 inh set2 – reduces Shn3 3'UTR luciferase signal in osteoblasts; Clone20 osteoblast Shn3 3'UTR firefly luciferase, 24 h; inhibition, % at 12.5 µM; 360,000 tested, 0.52% active; AID 588674;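 active = mean inhibition of at least 75% with every replicate also reaching 75%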
CSC inhib – blocks cancer stem cells. cancer stem cell-like cells viability, luminescence. inhibition, % at 7.5 µM. 300,000 tested, 1.1% active; in the data active = inhibition above about 75%; tested in HMLE shEcad cells
Mdm2 MdmX PPI – disrupts the human Mdm2-MdmX interaction; AID 485346; O15151+Q00987; inhibition, % at 8 µM; 330,000 tested, 3% active; SaOS-2 split-luciferase Mdm2/MdmX complementation, luminescence;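 active = inhibition of at least 50% at 8 µM in the primary screen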
Target sequence (O15151 whole entry, looked up): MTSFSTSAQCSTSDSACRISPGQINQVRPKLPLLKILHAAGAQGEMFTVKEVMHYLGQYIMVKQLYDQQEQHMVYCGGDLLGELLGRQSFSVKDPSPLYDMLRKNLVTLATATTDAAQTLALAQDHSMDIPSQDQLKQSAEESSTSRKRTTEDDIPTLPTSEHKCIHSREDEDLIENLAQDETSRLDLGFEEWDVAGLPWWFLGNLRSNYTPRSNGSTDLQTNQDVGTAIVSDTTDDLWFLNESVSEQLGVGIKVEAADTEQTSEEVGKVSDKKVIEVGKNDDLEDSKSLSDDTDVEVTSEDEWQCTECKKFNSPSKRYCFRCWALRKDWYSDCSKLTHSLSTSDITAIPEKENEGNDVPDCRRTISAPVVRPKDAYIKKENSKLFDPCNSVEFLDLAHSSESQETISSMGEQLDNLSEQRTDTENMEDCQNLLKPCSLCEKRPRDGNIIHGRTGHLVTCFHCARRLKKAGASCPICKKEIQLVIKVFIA
Target sequence (Q00987 whole entry, looked up): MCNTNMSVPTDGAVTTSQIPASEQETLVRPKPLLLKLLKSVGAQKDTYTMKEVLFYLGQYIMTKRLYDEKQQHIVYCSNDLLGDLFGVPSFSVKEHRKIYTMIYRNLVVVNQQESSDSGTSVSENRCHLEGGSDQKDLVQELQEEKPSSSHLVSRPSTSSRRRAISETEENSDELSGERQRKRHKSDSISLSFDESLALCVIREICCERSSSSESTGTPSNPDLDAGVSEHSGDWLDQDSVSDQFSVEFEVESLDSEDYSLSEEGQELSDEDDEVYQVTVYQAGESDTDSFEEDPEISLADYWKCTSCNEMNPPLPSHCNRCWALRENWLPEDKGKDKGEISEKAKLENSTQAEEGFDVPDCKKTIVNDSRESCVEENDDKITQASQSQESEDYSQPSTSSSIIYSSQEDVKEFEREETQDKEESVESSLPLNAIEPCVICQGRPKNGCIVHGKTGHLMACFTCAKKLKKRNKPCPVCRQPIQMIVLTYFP
Mdm2 MdmX conf – human Mdm2/MdmX binding inhibition, confirmed; shares compounds with Mdm2 MdmX PPI; luminescent assay; inhibition, % at 8 µM; 10,000 tested, 55% active; in the data active = inhibition above about 40%
FLuc counter – counter-screen for Mdm2/MdmX inhibitors: full-length luciferase; inhibition, % at 8 µM; shares compounds with Mdm2 MdmX PPI; SaOS-2 full-length luciferase counterscreen, luminescence; AID 504607; 6,200 tested, 77% active;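 active = mean inhibition at 8 µM reaching about 37%, which flags the compound as non-specific, limit read from the data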;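 note: p53-null SaOS-2 cells with luciferase driven by a doxycycline-inducible promoter; compound on cells about two nights before reading with doxycycline added after day one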
A number is an active result; n = inactive; u = inconclusive; x = no result given; ! = a repeat was not active. The list is not random: actives were taken first. Their share in the collection is about 4%.

SMILES	Gli-Sufu block	PAX8 reporter	Beta apoptosis	Shn3 inh set2	CSC inhib	Mdm2 MdmX PPI	Mdm2 MdmX conf	others
COc1ccc(NC(=O)[C@H](Cc2c[nH]c3ccccc23)NC(=O)[C@@H]2Cc3ccccc3CN2)cc1	n	x	x	n	n	92.0	72.8	FLuc counter=38.6
COc1ccc(-n2c(-c3ccc(Br)cc3)c[n+]3c2CCc2ccccc2-3)cc1	86	79	104	u	n	51	54	FLuc counter=61
Cc1noc(C)c1-c1ccc2ncnc(NCC3CCCCN3C)c2c1 (stereo not given)	n	n	n	n	n	72	47	FLuc counter=73
O=C(N/N=C/c1ccc[nH]1)c1ccc(O)cc1	n	n	n	n	n	n	x
CC(C)NC(=O)Nc1ccc2c(c1)C(=O)N([C@@H](C)CO)C[C@@H](C)[C@@H](CN(C)C(=O)c1ccncc1)OCCCC[C@@H](C)O2	x	n	x	x	x	x	x
CCCCN=C1SC(C(=O)Nc2sc3c(c2C(=O)OC)CCC3)C(N)=C1C(=O)N1CCOCC1 (stereo not given)	n	n	n	n	n	66	n
CCC(=O)N1C[C@H](C)[C@@H](OC)CN(C)C(=O)c2ccc(NC(=O)C3CCOCC3)cc2OC[C@H]1C	x	n	x	x	x	x	x
CCCCn1nc(C(=O)Nc2ccc3c(c2)OCCO3)c2ccccc2c1=O	n	n	n	n	x	58	n
COc1cccc(NC(=O)c2cc3c(=O)n4ccccc4nc3n(CC(C)C)c2=N)c1	n	n	n	n	n	74	68	FLuc counter=41
CC1CCN(CCOCCOc2ccc(Br)cc2Cl)CC1	n	n	n	n	x	52	n
CCC(CC)NC(=O)Nc1cccc(C)c1C	n	n	n	n	n	n	x
COc1ccc(OC)c(-c2csc(NC(=O)Cn3[nH]c(=O)c4ccccc4c3=O)n2)c1	n	n	n	n	n	67	83	FLuc counter=50
CCOC(=O)c1sc(NC(=O)CCCCCN2C(=O)c3cccc4cccc(c34)C2=O)nc1C	n	x	x	n	x	x	x
CCOC(=O)c1ccccc1NC(=O)c1cn(-c2ccc(C)c(C)c2)c(=O)c2ccccc12	n	n	n	n	n	69	n
CCOC(=O)c1ccc(NC(=O)CNC(=O)C2CCCCC2)cc1	n	x	n	n	n	n	x
COc1ccc(NC(=O)c2cc(-c3cccnc3)nc3ccc(C)cc23)cc1OC	n	x	x	n	x	x	x
N#C[C@H]1[C@@H](c2ccccc2C2=CCCC2)[C@H](CO)N1C(=O)Cc1ccncc1	x	n	x	x	x	x	x
O=[N+]([O-])c1c(Nc2ccc(O)cc2)cc(N2CCOCC2)c2nonc12	n	n	n	n	n	51	n
COc1ccc(Nc2oc(COc3ccccc3F)nc2C#N)cc1	n	n	n	n	n	n	x
Cc1ccc(Sc2c(C=O)c3ccccc3n2C)cc1	n	x	n	n	n	81	71	FLuc counter=53
C[C@@H]1CCCCO[C@@H](CN(C)Cc2ccc(C(F)(F)F)cc2)[C@@H](C)CN([C@H](C)CO)C(=O)c2cc(NC(=O)Nc3ccc4c(c3)OCO4)ccc2O1	x	n	x	x	x	x	x
COc1ccc(-c2c[n+]3c4n2CCCCC4=C(c2ccccc2)C3)cc1	n	x	x	n	x	67	n
Cc1ccccc1S(=O)(=O)N1C[C@@H](O)COC[C@H]2O[C@H](CC(=O)N3CCC(Cc4ccccc4)CC3)CC[C@@H]21	x	n	x	x	x	x	x
CCOCCCNC(=O)c1cc2c(-c3ccc(Cl)cc3)nn(C)c2s1	n	n	n	n	n	n	x
N#C/C(=C(/O)COC(=O)CCC1CCCCC1)c1nc2ccccc2[nH]1	n	n	n	n	x	66	n
SMILES	Gli-Sufu block	PAX8 reporter	Beta apoptosis	Shn3 inh set2	CSC inhib	Mdm2 MdmX PPI	Mdm2 MdmX conf	others
CO[C@H]1CN(C)C(=O)c2cc(NC(=O)C3CCOCC3)ccc2OC[C@@H](C)N(Cc2cccnc2)C[C@H]1C	x	n	x	x	x	x	x
N#CC1=C(N)Oc2c(ccc3cccnc23)C1c1ccccc1 (stereo not given)	n	n	97	n	n	75	58	FLuc counter=54
O=C1NC2(CCN(Cc3ccccc3)CC2)Oc2ccccc21	n	n	n	n	x	n	x
Cc1ccc(S(=O)(=O)N[C@H]2CC[C@H](CCNC(=O)c3ccc4c(c3)OCO4)O[C@@H]2CO)cc1	x	n	x	x	x	x	x
Cc1cccc(NS(=O)(=O)c2cc(C(=O)OCC(=O)Nc3cc(C)on3)ccc2C)c1	x	n	n	n	n	n	x
COC(=O)C1=C(C)N(Cc2ccccc2)C(=NCc2cccc(Cl)c2)N[C@H]1c1ccccc1	n	x	n	n	122	89	n
CC(C)NC(=O)N(C)C[C@@H]1OCCCC[C@H](C)Oc2ccc(NS(=O)(=O)c3cn(C)cn3)cc2C(=O)N([C@H](C)CO)C[C@@H]1C	x	n	x	x	x	x	x
CC(C)[C@H](NC(=O)c1ccccc1Cl)C(=O)Nc1nc(-c2ccccn2)cs1	n	n	n	n	n	64	53	FLuc counter=n
Cc1cc(-n2c(SCC(=O)NCc3cccs3)nc3n[nH]c(C)c3c2=N)ccc1Cl	n	x	n	n	n	65.6	n
Cc1ccc(NC(=O)c2nc(S(=O)(=O)Cc3ccccc3C)ncc2Cl)cc1C	n	n	n	96	103	100	70	FLuc counter=52
Cc1cc(C(=O)Nc2cccc3c2O[C@H](CN(C)Cc2ccc(-c4ccccc4)cc2)[C@H](C)CN([C@@H](C)CO)C3=O)n(C)n1	x	n	x	x	x	x	x
O=C(C1CCC1)N1CCN(c2ccnc3cc(Cl)ccc23)CC1	n	n	n	n	n	n	x
CCOc1ccc(-c2nc(N)ncc2Oc2cccc(OC)c2)c(O)c1	n	x	n	n	n	66	42	FLuc counter=62
O=C(/C=C/c1cccc(Cl)c1)c1ccc([N+](=O)[O-])o1	n	102.9	134.8	95.3	u	100.3	99.8	FLuc counter=51.4
COc1ccccc1/C=N\Nc1cn[nH]c(=O)c1Cl	n	n	n	n	n	n	x
C[C@H]1CN([C@@H](C)CO)C(=O)c2cccc(NC(=O)Nc3ccccc3)c2O[C@H]1CN(C)Cc1ccc(-c2ccccc2)cc1	x	n	x	x	x	x	x
COc1cccc(/C=N/NC(=O)c2ccc(-c3ccccc3)cc2)c1O	n	x	107	91	u	76	77	FLuc counter=n
OC[C@H]1CC[C@@H]2O[C@H](CCc3ccc(C#CCc4ccccc4)cc3)[C@H](n3cc(-c4ccccc4)nn3)C[C@@H]2O1	x	n	x	x	x	x	x
